The results in this text go back to PubChem BioAssay (EPA / NIEHS).

In experiment [1] the target is Bile acid receptor (Homo sapiens) (UniProt Q96RI1). As to the kind of experiment: ATG_IR1_CIS: Attagene CIS-FACTORIAL HepG2 Assay for human Nuclear Receptor Subfamily 1 Group H Member 4 (NR1H4), IR1 submotif (AID 2282946). The following applies: IR1 reporter transcription, actives raise or lower the signal. In short, it runs like this: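 HepG2 cells transiently transfected with multiplexed cis-element reporter units read endogenous transcription factor activity. After 24 h compound exposure, reporter mRNA was quantified by RT-PCR, fluorescent labelling, HpaI digestion and capillary electrophoresis; bidirectional fitting versus DMSO baseline.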

The nature of experiment [2]: ATG_GRE_CIS: Attagene CIS-FACTORIAL HepG2 Assay for human Glucocorticoid Response Elements (GRE) (AID 2282947). The following applies: HepG2 GRE cis-reporter, Attagene multiplex mRNA; actives raise or lower the signal. Put shortly: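 Reporter transcripts read by RT-PCR with capillary electrophoresis fluorescence after a 24 h chemical exposure of HepG2 cells transiently transfected with multiple cis-element reporter units. Gain or loss fitted against DMSO.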

The nature of experiment [3]: ATG_ISRE_CIS: Attagene CIS-FACTORIAL HepG2 Assay for human Interferon Regulatory Factor 1 (IRF1) binding to an Interferon-Stimulated Response Element (ISRE) (AID 2282948). Conditions: HepG2 ISRE cis-reporter (Attagene), mRNA transcription readout; actives raise or lower the signal. Put shortly:
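Multiplexed mRNA reporter readout in human liver HepG2 cells: cis-element-driven reporters transfected, compound added for 24 h, transcripts amplified, fluorescently labelled and sized by capillary electrophoresis; curve fitting bidirectional against DMSO.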

Experiment [4] is described as follows: ATG_M_32_CIS: Attagene CIS-FACTORIAL HepG2 Assay for M32 Transcription Factor (Internal Marker) (AID 2282949).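 Further: background control marker of the multiplexed CIS panel rather than a real target.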 The following applies: HepG2 Attagene cis-factorial M32 reporter, mRNA; actives raise or lower the signal. Put shortly:
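HepG2 human liver cells transiently transfected with cis-promoter-driven multiple reporter transcription units, dosed 24 h. Reporter mRNA quantified by RT-PCR, FAM-labelled primer extension, HpaI digest and capillary electrophoresis; bidirectional fit versus DMSO baseline.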

A short description of experiment [5]: ATG_M_06_CIS: Attagene CIS-FACTORIAL HepG2 Assay for M06 Transcription Factor (Internal Marker) (AID 2282950). Conditions: HepG2 Attagene CIS-FACTORIAL M06 internal marker reporter; actives raise or lower the signal. In short, it runs like this: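 One of many multiplexed endpoints: HepG2 reporter mRNA after 24 h dosing, detected by RT-PCR and capillary electrophoresis fluorescence; gain or loss of signal analysed against DMSO.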

Experiment [6] deals with Hypoxia-inducible factor 1-alpha (Homo sapiens) (UniProt Q16665). As to the kind of experiment: ATG_HIF1a_CIS: Attagene CIS-FACTORIAL HepG2 Assay for human Hypoxia Inducible Factor 1 (HIF1A) (AID 2282951). The following applies: HepG2 Attagene cis-factorial HIF1a reporter transcription; actives raise or lower the signal. Put shortly: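 Cis-element reporter constructs were transiently transfected into HepG2 cells, which were treated for 24 h; reporter RNA was reverse-transcribed, amplified, labelled and resolved by capillary electrophoresis.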

The target of experiment [7] is Hepatocyte nuclear factor 6 (Homo sapiens) (UniProt Q9UBC0). Kind of experiment: ATG_HNF6_CIS: Attagene CIS-FACTORIAL HepG2 Assay for human Hepatocyte Nuclear Factor 6 (HNF6) (AID 2282952). Conditions: HepG2 Attagene cis-factorial HNF6 reporter transcription; actives raise or lower the signal. Put shortly:
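Endogenous factor activity read in transiently transfected HepG2 via promoter-regulated reporter transcripts. RNA harvested 24 h post-dosing, reverse-transcribed, PCR-amplified, FAM-labelled, HpaI-digested and resolved by capillary electrophoresis; fitted in both directions against DMSO.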

For experiment [8], the target named is Heat shock factor protein 1 (Homo sapiens) (UniProt Q00613). Kind of experiment: ATG_HSE_CIS: Attagene CIS-FACTORIAL HepG2 Assay for human Heat Shock Transcription Factor 1 (HSE) (AID 2282953). The following applies: HepG2 HSE cis-reporter, Attagene RNA transcription; actives raise or lower the signal. In short, it runs like this:
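Using HepG2 with transfected cis-driven reporter constructs, compound effects on endogenous factor activity are scored as reporter mRNA change at 24 h. Detection: RT-PCR, HpaI digestion, capillary electrophoresis; bidirectional fitting to DMSO.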

The nature of experiment [9]: ATG_MRE_CIS: Attagene CIS-FACTORIAL HepG2 Assay for human Metal Responsive Element (MRE) (AID 2282954). The following applies: HepG2 MRE cis-reporter transcription, Attagene multiplex; actives raise or lower the signal. Put shortly: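 Endogenous MRE-dependent transcription read as reporter mRNA in transiently transfected human HepG2 cells at 24 h. RNA reverse-transcribed, PCR-amplified, labelled and resolved by capillary electrophoresis; gain or loss relative to DMSO.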

Experiment [10] in a line: ATG_PBREM_CIS: Attagene CIS-FACTORIAL HepG2 Assay for human Phenobarbital-responsive Enhancer Module (PBREM) (AID 2282955). The following applies: HepG2 PBREM cis-reporter, Attagene multiplexed transcription; actives raise or lower the signal. Put shortly: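 Multiplexed cis-reporter readout in human hepatoma HepG2 cells; PBREM-regulated transcript quantified after 24 h exposure by fluorescent RT-PCR fragment analysis. Signal changes up or down fitted relative to DMSO.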

Experiment [11] has as its target Paired box protein Pax-6 (Homo sapiens) (UniProt P26367). As to the kind of experiment: ATG_Pax6_CIS: Attagene CIS-FACTORIAL HepG2 Assay for human Paired Box 6 (PAX6) (AID 2282956). Conditions: HepG2 CIS-FACTORIAL PAX6 reporter transcription, RNA readout; actives raise or lower the signal. In short, it runs like this:
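Fluorescent RT-PCR products separated by capillary electrophoresis report PAX6-linked promoter mRNA in HepG2 cells 24 h post-dose. Curves fitted bidirectionally, DMSO as negative control.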

The nature of experiment [12]: ATG_PXRE_CIS: Attagene CIS-FACTORIAL HepG2 Assay for human Pregnane X Receptor Element (PXRE) (AID 2282957). Conditions: HepG2 Attagene CIS-FACTORIAL PXRE reporter, mRNA; actives raise or lower the signal. Put shortly: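 Reporter transcripts under endogenous PXR-responsive cis-regulation quantified from total RNA of transfected HepG2 cells 24 h post-dosing, via RT-PCR with fluorescent primer extension and capillary electrophoresis. Gain or loss of signal fitted against DMSO baseline.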

A short description of experiment [13]: ATG_PPRE_CIS: Attagene CIS-FACTORIAL HepG2 Assay for human Peroxisome Proliferator-activated Response Element (PPRE) (AID 2282958). Conditions: HepG2 PPRE cis-element reporter, Attagene transcription factor profiling; actives raise or lower the signal. Put shortly: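 DMSO served as negative control and baseline for bidirectional curve fitting. Signal came from PPRE-regulated reporter mRNA in HepG2 cells, measured 24 h post-dosing by RT-PCR, 6-FAM primer extension and capillary electrophoresis.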

A short description of experiment [14]: ATG_RORE_CIS: Attagene CIS-FACTORIAL HepG2 Assay for human RAR-related Orphan Receptor Element (RORE) (AID 2282959). The following applies: HepG2 Attagene cis-factorial RORE reporter, mRNA; actives raise or lower the signal. In short, it runs like this: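 Transfect HepG2 with MRTUs; treat 24 h; extract RNA; RT with oligo(dT); PCR with reporter-specific primers; 6-FAM primer extension; HpaI digest 2 h at 37 C; capillary electrophoresis. Fit vs DMSO, bidirectional.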

A short description of experiment [15]: ATG_Sox_CIS: Attagene CIS-FACTORIAL HepG2 Assay for human SRY-box transcription factor (SOX) (AID 2282960). The following applies: HepG2 Attagene cis-factorial SOX reporter, mRNA; actives raise or lower the signal. In short, it runs like this: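 Fluorescence-labelled cDNA fragments from reporter transcripts, sized by CE, give the signal. Cells: HepG2, transiently transfected with cis-regulated reporter units. Exposure 24 h; DMSO negative control; bidirectional curve fitting.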

Experiment [16] deals with Transcription factor Sp1 (Homo sapiens) (UniProt P08047). As to the kind of experiment: ATG_Sp1_CIS: Attagene CIS-FACTORIAL HepG2 Assay for human Specificity Protein 1 (Sp1) (AID 2282961). Conditions: HepG2 Sp1 cis-reporter transcription, actives raise or lower the signal. In short, it runs like this:
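Chemicals are dosed onto HepG2 cells transfected with multiple cis-promoter reporter constructs, and after 24 h reporter RNA is reverse-transcribed, PCR-amplified and resolved by capillary electrophoresis for fluorescence quantitation; activity is scored up or down against DMSO.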

A short description of experiment [17]: ATG_SREBP_CIS: Attagene CIS-FACTORIAL HepG2 Assay for human Sterol Regulatory Element Binding (SREBP) (AID 2282962). The following applies: HepG2 Attagene cis-factorial SREBP reporter, mRNA; actives raise or lower the signal. In short, it runs like this: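 Endogenous factor activity is measured in HepG2 through multiplexed reporter units under cis-element control. Following a 24 h incubation, reporter transcripts are reverse-transcribed, PCR-amplified and sized by capillary electrophoresis; activity is fitted in both directions relative to DMSO.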

The target in experiment [18] is Signal transducer and activator of transcription 3 (Homo sapiens) (UniProt P40763). Kind of experiment: ATG_STAT3_CIS: Attagene CIS-FACTORIAL HepG2 Assay for human Signal Transducer and Activator of Transcription 3 (STAT3) (AID 2282963). The following applies: HepG2, Attagene cis-factorial STAT3 reporter transcription; actives raise or lower the signal. Put shortly: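 Readout is reporter transcript quantified by RT-PCR and capillary electrophoresis, with 6-FAM primer extension and HpaI digestion. Total RNA is taken 24 h after dosing transiently transfected HepG2 carrying cis-regulated reporter units. Bidirectional fit against DMSO.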

The nature of experiment [19]: ATG_TA_CIS: Attagene CIS-FACTORIAL HepG2 Assay for human TA Basal Promoter (AID 2282964). The following applies: HepG2 Attagene CIS-factorial TA basal promoter reporter; actives raise or lower the signal. Put shortly: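 Transient MRTU transfection of HepG2 preceded 24 h compound exposure. Reporter mRNA levels were then read by RT-PCR with capillary electrophoresis, and this background-control endpoint was fitted bidirectionally to DMSO.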

A short description of experiment [20]: ATG_TCF_b_cat_CIS: Attagene CIS-FACTORIAL HepG2 Assay for human T-Cell-Factor with beta-catenin (TCF/b-cat) (AID 2282965). The following applies: HepG2 TCF/beta-catenin cis-reporter transcription, actives raise or lower the signal. Put shortly:
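Endogenous transcription factor activity is captured through cis-promoter reporter constructs transiently introduced into human HepG2 liver cells. Induced reporter mRNA is measured after 24 h and fitted bidirectionally relative to DMSO.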

Activity calls are given as the source filed them. How the source made its calls: active means hit-call score of the fitted dose curve at least 0.9, where 1 is the maximum; inactive means score below 0.9.

Sequence of Hypoxia-inducible factor 1-alpha (Homo sapiens) (Q16665 whole entry, looked up): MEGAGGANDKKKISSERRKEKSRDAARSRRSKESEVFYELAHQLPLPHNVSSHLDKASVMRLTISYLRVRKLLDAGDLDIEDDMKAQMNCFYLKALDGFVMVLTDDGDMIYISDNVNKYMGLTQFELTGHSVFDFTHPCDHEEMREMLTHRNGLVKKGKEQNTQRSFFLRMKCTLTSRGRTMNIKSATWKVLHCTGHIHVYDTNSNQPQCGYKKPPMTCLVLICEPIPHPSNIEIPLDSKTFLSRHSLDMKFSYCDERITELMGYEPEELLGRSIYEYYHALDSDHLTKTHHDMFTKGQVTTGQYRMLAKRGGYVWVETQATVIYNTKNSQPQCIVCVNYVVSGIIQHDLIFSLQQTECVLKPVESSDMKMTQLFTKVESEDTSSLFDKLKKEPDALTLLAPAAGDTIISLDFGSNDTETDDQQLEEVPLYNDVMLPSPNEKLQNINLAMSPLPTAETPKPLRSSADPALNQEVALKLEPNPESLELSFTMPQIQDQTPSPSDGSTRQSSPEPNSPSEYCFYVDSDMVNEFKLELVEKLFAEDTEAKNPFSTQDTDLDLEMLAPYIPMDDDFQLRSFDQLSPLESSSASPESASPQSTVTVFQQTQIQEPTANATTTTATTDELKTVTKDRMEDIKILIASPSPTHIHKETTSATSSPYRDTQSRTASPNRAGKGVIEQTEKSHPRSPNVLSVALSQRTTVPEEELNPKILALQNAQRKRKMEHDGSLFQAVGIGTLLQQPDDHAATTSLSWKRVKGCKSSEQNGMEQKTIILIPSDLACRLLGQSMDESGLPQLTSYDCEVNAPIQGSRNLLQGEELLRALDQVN
Sequence of Hepatocyte nuclear factor 6 (Homo sapiens) (Q9UBC0 whole entry, looked up): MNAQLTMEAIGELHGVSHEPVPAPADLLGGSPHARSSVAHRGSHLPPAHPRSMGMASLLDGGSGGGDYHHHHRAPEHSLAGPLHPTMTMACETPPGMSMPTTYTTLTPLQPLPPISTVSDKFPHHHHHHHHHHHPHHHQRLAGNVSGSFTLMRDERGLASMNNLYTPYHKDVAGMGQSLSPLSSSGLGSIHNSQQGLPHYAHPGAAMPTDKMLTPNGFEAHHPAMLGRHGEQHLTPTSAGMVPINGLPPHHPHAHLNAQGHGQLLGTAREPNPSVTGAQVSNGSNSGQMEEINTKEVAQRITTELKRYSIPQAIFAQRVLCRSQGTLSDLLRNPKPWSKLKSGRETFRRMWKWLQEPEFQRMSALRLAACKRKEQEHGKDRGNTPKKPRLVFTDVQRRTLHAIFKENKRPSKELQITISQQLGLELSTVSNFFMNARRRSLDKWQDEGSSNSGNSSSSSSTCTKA
Sequence of Heat shock factor protein 1 (Homo sapiens) (Q00613 whole entry, looked up): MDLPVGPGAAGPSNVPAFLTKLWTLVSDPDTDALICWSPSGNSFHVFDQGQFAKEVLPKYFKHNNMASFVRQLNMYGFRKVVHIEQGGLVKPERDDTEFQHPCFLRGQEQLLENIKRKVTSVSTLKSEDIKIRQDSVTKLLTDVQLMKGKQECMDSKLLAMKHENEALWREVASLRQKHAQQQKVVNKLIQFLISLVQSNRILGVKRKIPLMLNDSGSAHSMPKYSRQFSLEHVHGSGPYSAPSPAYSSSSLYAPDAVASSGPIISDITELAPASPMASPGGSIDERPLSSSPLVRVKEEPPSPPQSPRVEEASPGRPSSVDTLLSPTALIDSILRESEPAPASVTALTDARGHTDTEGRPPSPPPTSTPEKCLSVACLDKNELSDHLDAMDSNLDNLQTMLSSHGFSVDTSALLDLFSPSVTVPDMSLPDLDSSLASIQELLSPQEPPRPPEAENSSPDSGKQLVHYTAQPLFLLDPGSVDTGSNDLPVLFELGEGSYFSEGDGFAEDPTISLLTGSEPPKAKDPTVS
Sequence of Paired box protein Pax-6 (Homo sapiens) (P26367 whole entry, looked up): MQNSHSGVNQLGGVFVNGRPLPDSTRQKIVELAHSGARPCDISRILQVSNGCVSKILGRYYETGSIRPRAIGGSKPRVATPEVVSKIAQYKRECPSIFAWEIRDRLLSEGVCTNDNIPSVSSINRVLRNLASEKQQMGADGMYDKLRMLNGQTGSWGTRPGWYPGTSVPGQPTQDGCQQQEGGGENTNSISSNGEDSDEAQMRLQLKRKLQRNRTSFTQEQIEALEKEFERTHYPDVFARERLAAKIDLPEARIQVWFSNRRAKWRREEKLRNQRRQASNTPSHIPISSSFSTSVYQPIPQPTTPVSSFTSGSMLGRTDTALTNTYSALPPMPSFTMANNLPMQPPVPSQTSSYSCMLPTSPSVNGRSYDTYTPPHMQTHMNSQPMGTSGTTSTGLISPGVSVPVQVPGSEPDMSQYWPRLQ
Sequence of Transcription factor Sp1 (Homo sapiens) (P08047 whole entry, looked up): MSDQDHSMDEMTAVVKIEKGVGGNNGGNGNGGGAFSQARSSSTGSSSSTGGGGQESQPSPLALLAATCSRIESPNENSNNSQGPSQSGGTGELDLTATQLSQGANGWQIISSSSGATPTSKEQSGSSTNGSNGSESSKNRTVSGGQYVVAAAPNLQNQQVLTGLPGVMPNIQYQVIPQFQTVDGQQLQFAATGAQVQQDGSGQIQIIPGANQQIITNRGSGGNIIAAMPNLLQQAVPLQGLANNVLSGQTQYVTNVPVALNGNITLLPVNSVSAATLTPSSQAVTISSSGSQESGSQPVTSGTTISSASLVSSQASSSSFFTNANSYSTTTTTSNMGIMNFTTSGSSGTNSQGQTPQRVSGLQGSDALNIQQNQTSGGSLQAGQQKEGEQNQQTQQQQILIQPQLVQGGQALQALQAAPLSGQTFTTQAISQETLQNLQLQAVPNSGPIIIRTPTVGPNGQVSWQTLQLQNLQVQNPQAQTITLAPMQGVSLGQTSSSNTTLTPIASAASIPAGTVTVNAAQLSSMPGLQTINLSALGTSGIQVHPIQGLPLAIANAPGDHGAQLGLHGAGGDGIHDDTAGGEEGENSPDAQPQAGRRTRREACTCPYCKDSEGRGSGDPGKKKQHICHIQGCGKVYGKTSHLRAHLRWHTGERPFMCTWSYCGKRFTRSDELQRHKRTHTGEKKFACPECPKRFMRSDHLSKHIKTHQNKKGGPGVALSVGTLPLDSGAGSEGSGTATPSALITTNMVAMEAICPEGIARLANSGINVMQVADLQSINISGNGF
Sequence of Bile acid receptor (Homo sapiens) (Q96RI1 whole entry, looked up): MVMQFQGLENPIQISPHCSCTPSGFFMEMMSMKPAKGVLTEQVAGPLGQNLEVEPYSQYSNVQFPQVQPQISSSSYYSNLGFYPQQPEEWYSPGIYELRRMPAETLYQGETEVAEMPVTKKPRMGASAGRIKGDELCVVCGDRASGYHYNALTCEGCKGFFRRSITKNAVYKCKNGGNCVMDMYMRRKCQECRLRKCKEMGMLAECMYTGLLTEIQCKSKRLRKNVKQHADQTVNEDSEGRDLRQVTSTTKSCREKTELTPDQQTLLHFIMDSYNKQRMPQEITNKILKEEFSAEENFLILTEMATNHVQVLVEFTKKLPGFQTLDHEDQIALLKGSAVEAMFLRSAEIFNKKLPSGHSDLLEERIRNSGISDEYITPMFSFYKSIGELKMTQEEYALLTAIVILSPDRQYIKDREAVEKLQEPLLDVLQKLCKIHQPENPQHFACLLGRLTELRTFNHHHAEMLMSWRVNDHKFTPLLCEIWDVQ
Sequence of Signal transducer and activator of transcription 3 (Homo sapiens) (P40763 whole entry, looked up): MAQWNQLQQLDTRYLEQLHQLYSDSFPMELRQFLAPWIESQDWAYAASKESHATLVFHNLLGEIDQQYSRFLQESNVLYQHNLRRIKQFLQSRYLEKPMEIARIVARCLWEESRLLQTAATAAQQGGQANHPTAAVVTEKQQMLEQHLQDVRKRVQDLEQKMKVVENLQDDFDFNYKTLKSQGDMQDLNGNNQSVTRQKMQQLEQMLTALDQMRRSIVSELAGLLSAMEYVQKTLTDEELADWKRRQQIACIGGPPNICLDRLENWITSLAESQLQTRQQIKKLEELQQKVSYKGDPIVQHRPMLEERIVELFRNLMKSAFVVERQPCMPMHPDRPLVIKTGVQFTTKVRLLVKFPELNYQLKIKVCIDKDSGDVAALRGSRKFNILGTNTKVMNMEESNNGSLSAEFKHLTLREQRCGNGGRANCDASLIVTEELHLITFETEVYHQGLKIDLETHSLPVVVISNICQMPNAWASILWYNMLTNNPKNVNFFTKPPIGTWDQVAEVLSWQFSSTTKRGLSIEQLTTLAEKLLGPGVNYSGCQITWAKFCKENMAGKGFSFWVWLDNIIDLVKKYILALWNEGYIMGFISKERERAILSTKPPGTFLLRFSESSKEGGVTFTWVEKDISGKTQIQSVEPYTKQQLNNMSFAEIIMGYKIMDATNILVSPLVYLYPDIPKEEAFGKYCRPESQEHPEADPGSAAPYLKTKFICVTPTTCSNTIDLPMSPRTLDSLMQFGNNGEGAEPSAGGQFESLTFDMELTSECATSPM

Regarding `C=CC(=O)OCCC#N`, the AC50 (usually the midpoint of the concentration-response curve, whichever way the signal moves) is 58.1 µM (active) in experiment [1]; 64.2 µM (active) in experiment [2]; 70 µM (active) in experiment [3]; 56.6 µM (active) in experiment [6]; 170 µM (active) in experiment [8]; 86.2 µM (active) in experiment [9]. Further, the AC50 in experiment [11] was 47.9 µM (active); in [12] it was 62.5 µM (active); in experiment [15], 41.1 µM (active); in [17], 76.4 µM (active). The result in [4], in experiment [5], in experiment [7], in [10], in experiment [13] and in experiment [14] was inactive. Besides, the compound was called inactive in [16], in experiment [18], in experiment [19] and in [20].
In the case of `CCCC(C)C(O)CC` (configuration not stated), the call in experiment [1], in experiment [2], in experiment [3], in experiment [4], in experiment [5] and in experiment [6] was inactive. Further, the compound was classed as inactive in [7], in experiment [8], in experiment [9], in [11], in [12] and in experiment [14]. For the same compound, the result in experiment [15], in experiment [16], in experiment [17], in experiment [18], in experiment [19] and in experiment [20] was inactive.
As to `C=COCCOCCOC=C`, the compound was classed as inactive in experiment [1], in experiment [2], in experiment [3], in [4], in [5] and in [6]. For the same compound, the call in [7], in experiment [8], in experiment [9], in experiment [10], in experiment [11] and in experiment [12] was inactive. The result in [14], in [15], in experiment [16], in experiment [17], in experiment [18] and in [19] was inactive. Besides, the result in experiment [20] was inactive.
